The campaign covered roughly 39,000 compounds. About 1,500 (3.8%) were called active. Only a selection was taken, and actives are over-represented in it overall.

The test system of this assay is HSkMC (human skeletal muscle cells). Description: cytotoxicity call (relative viability < 0.9). The following applies: 10 µM.
Turning to `C[C@@H]1CN([C@H](C)CO)C(=O)Cc2cc(NC(=O)Nc3ccc(C(F)(F)F)cc3)ccc2O[C@H]1CN(C)Cc1ccc2c(c1)OCO2`, the cytotoxicity call is “inactive”.
The same measure for `C[C@@H]1CCCCO[C@H](CN(C)Cc2ccc(C(F)(F)F)cc2)[C@H](C)CN([C@@H](C)CO)C(=O)c2cc(NC(=O)Nc3ccccc3)ccc2O1`: “inactive”; for `COc1ccccc1CNC(=O)C[C@@H]1C[C@@H]2c3cc(NC(=O)Nc4ccc(C(F)(F)F)cc4)ccc3O[C@@H]2[C@@H](CO)O1`: “inactive”; for `COc1ccc(S(=O)(=O)N(C)C[C@H]2Oc3ccc(N(C)C)cc3CC(=O)N([C@@H](C)CO)C[C@@H]2C)cc1`: “inactive”.
The same measure for `CN1C(=O)c2cc(NC(=O)c3cnccn3)ccc2OC[C@@H]2O[C@H](CC(=O)N[C@H]3CCN(Cc4ccccc4)C3)CC[C@@H]21`: “inactive”; for `COc1ccc(CCNC(=O)[C@@]2(Sc3ccc(C)cc3)CC(=O)N(C3CCCCC3)[C@@H]2c2ccc(CO)cc2I)cc1`: “inactive”; for `C[C@H]1CN([C@@H](C)CO)C(=O)c2cc(NC(=O)Nc3cccc4ccccc34)ccc2O[C@@H]1CN(C)C(=O)Nc1cccc2ccccc12`: “inactive”.
The same measure for `C[C@H](CO)N1C[C@H](C)[C@@H](CN(C)S(=O)(=O)c2cccs2)Oc2ccc(NS(=O)(=O)c3cccs3)cc2CC1=O`: “inactive”; for `CCc1c(c/2[nH]c1/C=C/1\N=C(/C(=C/3\N=C(/C=C/4\N/C(=C2)C(=C4C)C=C)[C@@H](C)[C@@H]3CCC(=O)O)CC(=O)N[C@@H](CC(=O)O)C(=O)O)C(=C1C)C(=O)O)C`: “inactive”; for `Cc1ccc(S(=O)(=O)Nc2ccc3c(c2)C(=O)N([C@H](C)CO)C[C@@H](C)[C@H](CN(C)Cc2ccc(-c4ccccc4)cc2)O3)cc1`: “inactive”.
For `C[C@@H]1CCCCO[C@H](CN(C)CC2CC2)[C@H](C)CN([C@@H](C)CO)C(=O)c2cc(NC(=O)Nc3ccc(C(F)(F)F)cc3)ccc2O1`, the cytotoxicity call was “active”.
Consider `COc1ccc2c3c([nH]c2c1)[C@@H](CO)N(C[C@]13CCN(CC1)C(=O)Nc1ccc(cc1)F)C(=O)c1ccc(cc1)F`, for which the cytotoxicity call was “inactive”.
The same measure for `C[C@H]1CN([C@@H](C)CO)C(=O)c2cccc(NC(=O)Nc3ccc(C(F)(F)F)cc3)c2O[C@@H]1CN(C)Cc1ccc(Oc2ccccc2)cc1`: “inactive”; for `CO[C@@H]1CN(C)C(=O)c2ccc(NS(=O)(=O)CC(F)(F)F)cc2OC[C@H](C)N(Cc2cccnc2)C[C@H]1C`: “inactive”; for `CCC1C=C2C(=O)OC(=O)C2CC2=C(C(=O)OC2=O)C(OC(C)=O)C1CC` (stereo unspecified): “inactive”.
The same measure for `CO[C@H](CN(C)S(=O)(=O)c1cccc(Cl)c1)[C@@H](C)CN([C@@H](C)CO)S(=O)(=O)c1cccc(Cl)c1`: “inactive”.
In the case of `Cc1ccc(S(N)(=O)=O)cc1`, the cytotoxicity call was “inactive”.
Take `C[C@H](O)C1=C[C@]2(CC[C@@H]3C(C(=O)O)=CO[C@@H](O[C@@H]4O[C@H](CO)[C@@H](O)[C@H](O)[C@H]4O)[C@@H]32)OC1=O`: the cytotoxicity call was “inactive”.
The same measure for `C[C@H](CO)N1C[C@H](C)[C@H](CN(C)C(=O)C2CCCCC2)OCCCC[C@H](C)Oc2ccc(NS(=O)(=O)c3ccc(Cl)cc3)cc2C1=O`: “inactive”.
The same measure for `C[C@@H]1CN([C@H](C)CO)C(=O)c2c(c3ccccc3n2C)-c2ccccc2CO[C@H]1CN(C)Cc1ccc(C(F)(F)F)cc1`: “active”; for `C[C@H]1CCCCO[C@@H](CN(C)S(=O)(=O)c2cccs2)[C@@H](C)CN([C@@H](C)CO)C(=O)c2cc(NC(=O)C3CCCCC3)ccc2O1`: “inactive”.
The same measure for `C[C@H](CO)N1C[C@H](C)[C@H](CN(C)Cc2ccc(Oc3ccccc3)cc2)Oc2c(NC(=O)c3ccc(-c4nccs4)cc3)cccc2C1=O`: “active”.
Turning to `COc1cc2nc(N3CCCN(Cc4ccccc4)CC3)nc(Nc3ccc(F)c(Cl)c3)c2cc1OC`, the cytotoxicity call was “active”.
The same measure for `CC(C)NC(=O)N(C)C[C@@H]1OCCCC[C@H](C)Oc2ccc(NC(=O)Nc3ccc(C(F)(F)F)cc3)cc2C(=O)N([C@H](C)CO)C[C@@H]1C`: “active”.
The same measure for `C[C@H](CO)N1C[C@H](C)[C@H](CN(C)CC2CC2)Oc2c(NS(=O)(=O)c3ccccc3)cccc2C1=O`: “inactive”.
The same measure for `O=C(O)c1cc2sccc2s1`: “inactive”; for `C[C@H]1CCCCO[C@@H](CN(C)CC2CCCCC2)[C@@H](C)CN([C@@H](C)CO)C(=O)c2cc(NC(=O)Nc3ccc(C(F)(F)F)cc3)ccc2O1`: “active”.
For the compound `C[C@H]1CN([C@@H](C)CO)C(=O)CCCn2cc(nn2)CO[C@H]1CN(C)C(=O)C1CC1`, the cytotoxicity call is “inactive”.
Turning to `CC(C)CC#Cc1cnc2c(c1)C(=O)N([C@@H](C)CO)C[C@@H](C)[C@@H](CN(C)S(=O)(=O)c1cn(C)cn1)O2`, the cytotoxicity call was “inactive”.
The same measure for `CC(=O)Nc1ccc(S(=O)(=O)CCO)cc1`: “inactive”; for `C[C@H](CO)N1C[C@H](C)[C@H](CN(C)S(=O)(=O)c2cn(C)cn2)Oc2ccc(NC(=O)CCCN(C)C)cc2C1=O`: “inactive”; for `CC(C)NC(=O)Nc1ccc2c(c1)CC(=O)N([C@@H](C)CO)C[C@@H](C)[C@H](CN(C)S(=O)(=O)c1ccc(Cl)cc1)O2`: “inactive”.
With `C[C@H](CO)N1C[C@H](C)[C@H](CN(C)C(=O)Nc2ccc(F)cc2)OCCCC[C@H](C)Oc2ccc(NC(=O)C3CCCCCC3)cc2C1=O`, the cytotoxicity call is “inactive”.
Turning to `C[C@@H]1CN([C@H](C)CO)C(=O)c2cccc(NC(=O)Nc3ccc(F)cc3)c2O[C@@H]1CN(C)Cc1ccc(Cl)c(Cl)c1`, the cytotoxicity call is “inactive”.
The same measure for `C[C@@H]1CCCCO[C@@H](CN(C)C(=O)Nc2ccc3c(c2)OCO3)[C@H](C)CN([C@H](C)CO)C(=O)c2cc(NC(=O)Cc3ccccc3)ccc2O1`: “inactive”.
For the compound `C[C@H]1CCCCO[C@H](CN(C)C(=O)Nc2ccc(F)cc2)[C@@H](C)CN([C@@H](C)CO)C(=O)c2cc(NC(=O)CCC(F)(F)F)ccc2O1`, the cytotoxicity call is “inactive”.
Regarding `COc1ccc(NC(=O)Nc2ccc3c(c2)C(=O)N([C@H](C)CO)C[C@H](C)[C@H](CN(C)C(=O)Nc2c(C)noc2C)OCCCC[C@H](C)O3)cc1`, the cytotoxicity call is “inactive”.
Turning to `Cc1cc(C)n2nc(N)nc2n1`, the cytotoxicity call was “inactive”.
The same measure for `C[C@H]1CN([C@@H](C)CO)C(=O)c2cccc(NC(=O)c3ccncc3)c2O[C@H]1CN(C)Cc1ccc(Oc2ccccc2)cc1`: “inactive”; for `COc1ccc(S(=O)(=O)Nc2ccc3c(c2)CC(=O)N([C@H](C)CO)C[C@@H](C)[C@@H](CN(C)Cc2ccc(-c4ccccc4)cc2)O3)cc1`: “active”.
As to `COc1ccc(S(=O)(=O)N(C)C[C@H]2Oc3ccc(NS(C)(=O)=O)cc3C(=O)N([C@@H](C)CO)C[C@H]2C)cc1`, the cytotoxicity call was “inactive”.
The same measure for `COc1ccc(NC(=O)N(C)C[C@H]2OCCCC[C@H](C)Oc3ccc(NC(=O)Nc4ccc(F)cc4)cc3C(=O)N([C@H](C)CO)C[C@@H]2C)cc1`: “inactive”; for `Cc1ccc(S(=O)(=O)Nc2ccc3c(c2)CC(=O)N([C@@H](C)CO)C[C@@H](C)[C@H](CN(C)Cc2ccc(-c4ccccc4)cc2)O3)cc1`: “inactive”; for `COc1ccc(S(=O)(=O)Nc2ccc3c(c2)C(=O)N([C@H](C)CO)C[C@H](C)[C@H](CN(C)Cc2ccccc2)OCCCC[C@H](C)O3)cc1`: “inactive”.
The same measure for `CC(C)(C)[S@@](=O)N1Cc2cc(C(=O)NCCc3ccncc3)nc(-c3cccc(-c4ccc(C#N)cc4)c3)c2[C@H]1CCO`: “inactive”; for `C[N+](C)(C)CCCC[C@@H]1NC(=O)[C@@H]2C[C@H](C(=O)NCc3ccc(F)cc3)[C@H](c3cccc(OCCO)c3)N2C1=O`: “inactive”; for `C[C@@H]1CN([C@H](C)CO)C(=O)c2cc(C#Cc3ccccc3F)cnc2O[C@H]1CN(C)C(=O)c1ccc2c(c1)OCO2`: “inactive”.
The same measure for `CNC1C(O)C(NC)C2OC3(O)C(=O)CC(C)OC3OC2C1O.Cl.Cl` (stereo unspecified): “inactive”; for `C[C@H](CO)N1C[C@H](C)[C@@H](CN(C)S(=O)(=O)c2ccc(Cl)cc2)Oc2c(NS(C)(=O)=O)cccc2C1=O`: “inactive”.
In the case of `C[C@H]1CN([C@@H](C)CO)C(=O)c2c(c3ccccc3n2C)-c2ccccc2CO[C@H]1CN(C)C(=O)Nc1ccccc1C(F)(F)F`, the cytotoxicity call was “inactive”.
The same measure for `C[C@@H]1CCCCO[C@@H](CN(C)S(=O)(=O)c2ccc(F)cc2)[C@@H](C)CN([C@H](C)CO)C(=O)c2cc(NC(=O)c3ccccc3)ccc2O1`: “inactive”; for `COc1ccccc1CNC(=O)C[C@@H]1C[C@H]2c3cc(NC(=O)c4cccnc4)ccc3O[C@H]2[C@@H](CO)O1`: “inactive”; for `C[C@H](CO)N1C[C@H](C)[C@H](CN(C)C(=O)Cc2ccccc2)Oc2ncc(C#CC3(O)CCCC3)cc2C1=O`: “active”.
The same measure for `O=C(C[C@@H]1C[C@@H]2c3cc(NC(=O)c4ccc5c(c4)OCO5)ccc3O[C@@H]2[C@H](CO)O1)NCc1ccc(Oc2ccccc2)cc1`: “active”; for `C[C@@H]1CN([C@@H](C)CO)C(=O)c2cc(NC(=O)Nc3ccc(C(F)(F)F)cc3)ccc2O[C@@H](C)CCCCO[C@H]1CN(C)C(=O)c1ccccc1`: “inactive”; for `C[C@@H]1CN([C@@H](C)CO)C(=O)c2cccc(NC(=O)Nc3ccc4c(c3)OCO4)c2O[C@@H]1CN(C)Cc1ccc(-c2ccccc2)cc1`: “active”.
The same measure for `C[C@H]1CN([C@@H](C)CO)C(=O)Cc2cc(NC(=O)Nc3ccc4c(c3)OCO4)ccc2O[C@@H]1CN(C)Cc1ccc(Cl)c(Cl)c1`: “inactive”; for `C[C@@H]1CCCCO[C@@H](CN(C)Cc2ccc(C(F)(F)F)cc2)[C@@H](C)CN([C@H](C)CO)C(=O)c2cc(NS(=O)(=O)c3ccccc3)ccc2O1`: “inactive”; for `Nc1ccn([C@@H]2O[C@H](CO)[C@@H](O)[C@H]2O)c(=O)n1`: “inactive”.
Take `C[C@@H]1CCCCO[C@H](CN(C)C(=O)Nc2cccc3ccccc23)[C@@H](C)CN([C@H](C)CO)C(=O)c2cc(NC(=O)CCC(F)(F)F)ccc2O1`: the cytotoxicity call was “inactive”.
The same measure for `C[C@H](CO)N1C[C@H](C)[C@@H](CN(C)C(=O)NC2CCCCC2)OCCCC[C@H](C)Oc2ccc(NC(=O)C3CCCCC3)cc2C1=O`: “inactive”; for `C[C@@H]1CN([C@H](C)CO)C(=O)Cc2cc(NS(=O)(=O)c3ccccc3)ccc2O[C@H]1CN(C)S(=O)(=O)c1cccs1`: “inactive”.
The same measure for `C[C@@H]1CN([C@@H](C)CO)C(=O)c2cc(NS(=O)(=O)c3cccs3)ccc2O[C@@H](C)CCCCO[C@@H]1CN(C)Cc1ccccc1`: “inactive”.
The same measure for `C[C@H](CO)N1C[C@H](C)[C@@H](CN(C)C(=O)Nc2ccc3c(c2)OCO3)Oc2ccc(NS(C)(=O)=O)cc2CC1=O`: “inactive”; for `C[C@H]1CN([C@@H](C)CO)C(=O)c2ccccc2-c2ccccc2CO[C@@H]1CN(C)Cc1cccc(C(F)(F)F)c1`: “inactive”.
Take `C[C@@H]1CCCCO[C@H](CN(C)S(=O)(=O)c2ccccc2)[C@H](C)CN([C@@H](C)CO)C(=O)c2cc(NS(=O)(=O)c3ccc(Cl)cc3)ccc2O1`: the cytotoxicity call was “inactive”.
